# ± gives the standard deviation.
# Test system: MILI (PIWIL2) piRISC loaded with piRNA #1 (26 nt)
# Assay: pre-steady-state target cleavage rate (min^-1); guide: piRNA #1 5'p-UGAGGUAGUAGGUUGUAUAGUAUCCA; MIWI and MILI are mouse PIWI proteins and EfPiwi is from a freshwater sponge; tags in brackets are library labels; higher = faster piRNA-guided slicing of the target
# Conditions: auxiliary factor: 500 nM mouse GTSF1
# Method in brief: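 At 33 °C in HEPES–potassium acetate buffer, a transcribed, DNA-blocked target RNA library […] was exposed for 0–8 or 0–960 min to 1 nM active affinity-purified piRISC carrying a single synthetic guide, with or without 500 nM GTSF1 partner protein. Uncleaved targets were sequenced and normalised to depth and to weakly complementary targets. With three trials pooled and k3 capped at 0.0001 min^-1, a burst-and-steady-state fit produced the pre-steady-state cleavage rate.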
# 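Further: 1 nM active piRISC with 0.1 nM target library at 33 °C single turnover.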
row,Sequence,pre-steady-state target cleavage rate
1,GGAGACCUAUGAUUACAACGUACUACCACA,0.00319 ± 0.0028
2,GGAGACCUUACUAAACAACCUACUACGUCA,0.0571 ± 0.01
3,GGAGACCUUUCUAUACAACCAACUACCUCA,0.00462 ± 0.0029
4,GGAGACGAUAGUAUUCAACCUACUACCUCA,0.156 ± 0.012
5,GGAGACCUUACUAUACAACGUAGUACCUCA,0.015 ± 0.0045
6,GGAGACCUAUGAUUACAAGCUACUAGCUCA,0.00635 ± 0.0034
7,GGAGUGGAUACAAUACAACCUACUUCCUCA,0.00975 ± 0.0031
8,GGAGACCUUUCUAUACAACCUACUACGUCA,0.0394 ± 0.0068
9,GGAGAGGAUUCUAUUCAACCUACUACCUCA,0.174 ± 0.013
10,GGAGACCUUAGUAUACUACCUACUACCUCA,0.0896 ± 0.012
11,GGAGACCUAUGUAUACAACCUACAUACCUCA,0.043 ± 0.0061
12,GGAGACCUAACUAUACAACGUACAACCUCA,0.0148 ± 0.005
13,GGAGACCUAUGAUAACAAGCUACUACCUGA,0.00722 ± 0.0035
14,GGAGACCUAUCAAUACAUCCUACUACCUCA,0.109 ± 0.02
15,GGAGACCUAUGAUUACAUCCUACUACCACA,0.0105 ± 0.0035
16,GGAGACCUUACAAUACAACCAACUACCUCA,0.00567 ± 0.0032
17,GGAGACCUAUGAUAGCAACCUACUACCUCA,0.00366 ± 0.0022
18,GGAGAGGAUACAAUAGAACCUACUACCUCA,0.148 ± 0.012
19,GGAGACCAUAGUAUACAACCUACUACCACA,0.133 ± 0.015
20,GGAGACCUAUCUAUACAUCGUACUACCUCA,0.014 ± 0.0026

row,Sequence,pre-steady-state target cleavage rate
1,GGAGACCUAUCUAUACAACGUACUACGUCA,0.00657 ± 0.0026
2,GGAGACCUUACUAUACUUGCUACUACCUCA,0.0548 ± 0.0062
3,GGAGACCUAUCUAUACUACCUACUACCUGA,0.0569 ± 0.013
4,GGAGACCUAUCUAUACAACGUACUACCUCA,0.0127 ± 0.0028
5,GGAGACCUAUCUAUACAACCUACUCACCUCA,0.0886 ± 0.011
6,GGAGACCUAUGAUAUGUUGCUGACUACCUCA,< 0.0001
7,GGAGACCUAUGAUUACAACCUACUCCCUCA,0.00393 ± 0.0029
8,GGAGACCUAUGUUUACAACCUACUUCCUCA,0.0114 ± 0.0056
9,GGAGUGGAUACUAAACAACCUACUUCCUCA,0.00431 ± 0.0024
10,GGAGACCUAUGAUAUCAACCUACGUACCUCA,0.00296 ± 0.0024
11,GGAGACCUAUGUAAACUACCUACUACCUCA,0.00288 ± 0.0026
12,GGAGUGGAUACUAUACAACCUACUACCUCG [g2:g26:cont:t1G],0.164 ± 0.011
13,GGAGACCUAUGUAUACAACCUACUAGCACA,0.00507 ± 0.0028
14,GGAGACCUAUGUAUACAACGAACUACCUCA,0.00287 ± 0.002
15,GGAGUGGAUACUUUACAACCUACAACCUCA,0.0647 ± 0.0091
16,GGAGACCUAUGAAUACUUCCUACUACCUCA,0.00297 ± 0.0022
17,GGAGACCUAUGUAAACAACCUACUAGCUCA,0.00495 ± 0.0023
18,GGAGACCUAUGUAUACAACCUACAACCUGA,0.0031 ± 0.0024
19,GGAGUGGAUACUAUACAAACUACUACCUCA,0.195 ± 0.015
20,GGAGACCUUACUAUAGAACCUACUACCACA,0.0558 ± 0.012

# — the supplement of paper PMC10338343
